Laboratory results as given in PubChem BioAssay AID504329 (Southern Research Specialized Biocontainment Screening …, 2011).
The campaign covered roughly 340,000 compounds. About 1,000 (0.29%) were called active. Rule as the data show it: inconclusive = inhibition above about 27% without an active follow-up result; inactive = below that. A selection follows. Potency and affinity values are given separately.

Test: H1N1 influenza NS1A inhibitors, functional cell based assay (AID 504329)
Conditions: percent inhibition, at 12.5 µM, hits give high values

Row | Compound | inhibition
1 | CCn1cc(C(=O)NCc2ccc(OC)cc2)c(=O)c2ccc(C)nc21 | -3.98% (inactive)
2 | O=C(NCCc1ccccc1)C(=O)NCC1CCCN1S(=O)(=O)c1ccccc1 (configuration not stated) | -2.99% (inactive)
3 | CCN(CC)c1ccc(/C=C2\CCC(/C=C(/C#N)C(=O)Nc3ccccc3F)=C2N2CCOCC2)cc1 | -9.82% (inactive)
4 | N#C/C(=C\C1=C(N2CCOCC2)C(=C\c2ccc(Cl)cc2)/CC1)C(=O)Nc1ccccc1F | 8.68% (inactive)
5 | N#C/C(=C/C1=C(N2CCOCC2)C(=C/c2ccc(Cl)cc2)/CC1)C(=O)Nc1ccccc1F | -12.3% (inactive)
6 | CCN(CC)c1ccc(/C=C2\CCC(/C=C(\C#N)C(=O)Nc3ccccc3F)=C2N2CCOCC2)cc1 | -0.77% (inactive)
7 | CCOc1cccc(C2C(C(=O)c3ccc(C)o3)=C(O)C(=O)N2c2nnc(C)s2)c1 (configuration not stated) | 3.08% (inactive)
8 | CC1(c2ccccc2)NC(=O)N(NC(=O)COC(=O)c2cc(Br)ccc2O)C1=O (configuration not stated) | -5.16% (inactive)
9 | O=C(NCCN1CCCCC1)c1ccc(Cl)nc1Cl | -3.64% (inactive)
10 | Cc1ccc(S(=O)(=O)Nc2ccc(O)c3cccnc23)cc1 | -4.48% (inactive)
11 | Cc1ccc(S(=O)(=O)Nc2cccc3cccnc23)cc1 | -11% (inactive)
12 | Cc1ccc(S(=O)(=O)Nc2cc(Cl)c(O)cc2C)cc1 | 6.58% (inactive)
13 | Cc1ccc(S(=O)(=O)Nc2cccc3ncccc23)cc1 | -4.33% (inactive)
14 | Cc1nn(-c2ccccc2)c(C)c1/C=C/C(=O)OCC(=O)Nc1ncc(Cl)cc1Cl | -0.68% (inactive)
15 | CCc1ccc2[nH]c(C)c(CN3CCCCCC3)c(=O)c2c1 | 6.48% (inactive)
16 | Cc1cc(NC(=O)CSc2nnc(-c3ccccc3)o2)no1 | 14% (inactive)
17 | Cc1ccc(NC(=O)CSc2nnc(-c3ccco3)o2)cc1 | 5.76% (inactive)
18 | Nc1ccc(-c2ccccc2)cc1 | -0.13% (inactive)
19 | O=C(O)c1ccc(N(c2ccccc2)c2ccccc2)cc1 | -2.79% (inactive)
20 | Cc1ccc(C(=O)Nc2ccc(N3CCN(C(=O)c4ccco4)CC3)cc2)cc1 | -1.89% (inactive)
21 | S=C1NC2(CCCCC2)N=C1c1ccccc1 | -4.42% (inactive)
22 | S=C1NC2(CCCCCC2)N=C1c1ccccc1 | 6.12% (inactive)
23 | CC(=O)Nc1nonc1-c1nc2ccccc2n1CC1CC1 | 6.72% (inactive)

Row | Compound | inhibition
24 | O=C(CSc1nnc(SCc2ccc(Cl)cc2)s1)N/N=C/c1ccc(C(=O)O)cc1 | -0.08% (inactive)
25 | CC1CCN(S(=O)(=O)c2ccc3c(c2)N(CC(=O)N(C)Cc2ccco2)C(=O)CO3)CC1 | 3.45% (inactive)
26 | N#C/C(=C/c1cn(-c2ccccc2)nc1-c1cccc(OCc2ccccc2)c1)C(=O)NCCCn1ccnc1 | -3.98% (inactive)
27 | CCOc1cccc(-c2nn(-c3ccccc3)cc2/C=C(/C#N)C(=O)NCCCn2ccnc2)c1 | 6.31% (inactive)
28 | O=C(NCCCn1ccnc1)c1cn(-c2ccccc2)nc1-c1ccc(F)cc1 | 6.07% (inactive)
29 | CCCOc1cccc(-c2nn(-c3ccccc3)cc2/C=C(\C#N)C(=O)NCCCn2ccnc2)c1 | 1.02% (inactive)
30 | CC(C)C(=O)Nc1cccc(C(=O)Nc2cc([N+](=O)[O-])ccc2F)c1 | -8.76% (inactive)
31 | COc1ccc(C(=O)O/N=C(\N)c2ccc(Cl)cc2)cc1 | 2.64% (inactive)
32 | CN1CCCN(C(=O)CNC(=O)c2ccccc2F)CC1 | -1.28% (inactive)
33 | Cc1c(C(C)(C)C)sc(=NC(=O)c2ccccc2O)n1C | -24.8% (inactive)
34 | Nc1[nH]c(N=NC(=O)c2ccccc2)c2ccccc12 | 19% (inactive)
35 | CC(=O)N=Nc1[nH]c(N)c2ccccc12 | -6.73% (inactive)
36 | Nc1[nH]c(N=NC(=O)c2ccc(F)cc2)c2ccccc12 | 12.2% (inactive)
37 | Nc1[nH]c(N=NC(=O)c2ccc(Cl)cc2)c2ccccc12 | 10.9% (inactive)
38 | Cc1ccc(N2CC(C(=O)Nc3nc4ccc(S(C)(=O)=O)cc4s3)CC2=O)cc1 (configuration not stated) | -4% (inactive)
39 | COc1cc(C(=O)NCc2ccccc2)ccc1OC(F)F | 2.29% (inactive)
40 | Cc1ccc(NC2=C/C(=N/S(=O)(=O)c3cccs3)c3ccccc3C2=O)cc1 | 2.95% (inactive)
41 | O=S(=O)(/N=C(/Nc1ccccc1)c1ccccc1)c1cccs1 | -0.58% (inactive)
42 | Cc1ccc(S(=O)(=O)/N=C2\C=C(NS(=O)(=O)c3ccccc3)C(=O)c3ccccc32)c(C)c1 | 10.6% (inactive)
43 | Cc1ccc(NC2=C/C(=N/S(=O)(=O)c3cccs3)c3ccccc3C2=O)cc1C | -0.69% (inactive)
44 | Cc1cccc(NC2=C/C(=N/S(=O)(=O)c3cccs3)c3ccccc3C2=O)c1 | 22.8% (inactive)
45 | O=C1C=C(Nc2ccc(O)cc2)C(=O)c2ccccc21 | 24.1% (inactive)
46 | Cc1ccc(NC2=CC(=O)C(=O)c3ccccc32)c(C)c1 | -11% (inactive)

Row | Compound | inhibition
47 | O=C1C=C(Nc2ccccc2)c2ccccc2C1=O | -0.21% (inactive)
48 | O=C(C1CC(=O)N(c2ccc(F)cc2)C1)N1CCC(c2nc3ccccc3[nH]2)CC1 (configuration not stated) | -1.46% (inactive)
49 | COc1ccc(-c2cc(C(=O)Nc3ccc(F)cc3F)no2)cc1 | -13.1% (inactive)
50 | CC(C)n1nnnc1SCC(=O)NNC(=O)C1CCCCC1 | -0.25% (inactive)
51 | COC(=O)[C@@H]1C[C@@]2(O)[C@@H](O)[C@@H](O)[C@@H](O)C[C@H]2N1CC1CCCCC1 | -4.19% (inactive)
52 | CCCCn1c(N)c(N(C(=O)CSc2nnnn2-c2ccccc2C)C2CCCC2)c(=O)[nH]c1=O | -10.4% (inactive)
53 | CC1CC(C)CN(C(=O)COc2ccc([N+](=O)[O-])cc2Cl)C1 (configuration not stated) | 0.5% (inactive)
54 | CSCCC(NC(=O)c1ccccc1)C(=O)OCC(=O)Nc1ccc(C)c(Cl)c1 (configuration not stated) | 0.6% (inactive)
55 | COc1ccc(OCc2nnc(SCC(N)=O)n2-c2ccccc2OC)cc1 | -0.95% (inactive)
56 | Oc1ccc(COCc2ccccc2)c2cccnc12 | 22.4% (inactive)
57 | c1ccc(N2CCN(Cc3ccnc4ccccc34)CC2)cc1 | -0.44% (inactive)
58 | Oc1ccc2ccccc2c1CN1CCN(c2ccccc2)CC1 | 0.87% (inactive)
59 | O=[N+]([O-])c1cc(Cl)c(O)c2ncccc12 | -6.45% (inactive)
60 | O=S(=O)(c1ccc(Cl)cc1)N1CCN(Cc2ccc(O)c3ncccc23)CC1 | 19.8% (inactive)
61 | O=[N+]([O-])c1cc2c(cc1CN1CCN(c3ccccc3)CC1)OCO2 | 1.15% (inactive)
62 | COc1ccc(C2C(C(=O)Nc3cc(C)on3)c3ccccc3C(=O)N2C)cc1 (configuration not stated) | 7.42% (inactive)
63 | CCCCNS(=O)(=O)c1cc(-c2nn(C)c(=O)c3ccccc23)ccc1C | -6.29% (inactive)
64 | CC(=O)N1N=C(c2ccc(Br)cc2)OC12CCCC2 | -0.33% (inactive)
65 | C=CCSc1nc(N)c(C(=O)Nc2ccccc2OC)cc1C(=O)Nc1ccccc1 | 6.7% (inactive)
66 | COc1ccccc1NC(=O)c1c(N=Cc2c(O)ccc3ccccc23)cnn1C | 15.2% (inactive)
67 | Cc1cc(OCC(=O)OCC(=O)N2CCc3ccccc3C2)ccc1Cl | -4.55% (inactive)
68 | Cc1ccc(C2Nc3ccccc3NC3=C2C(=O)CC(C)(C)C3)c(O)c1 (configuration not stated) | -4.27% (inactive)
69 | Cc1ccc(NN=C2C(=O)OC(C)(C)OC2=O)c(C)c1 | -14.3% (inactive)

Row | Compound | inhibition
70 | O=C(c1ccccc1F)N1CCN(C(=O)C(c2ccccc2)c2ccccc2)CC1 | 6.85% (inactive)
71 | O=c1ccc(Cl)nn1-c1ccccc1 | -0.77% (inactive)
72 | CSCCC(NC(=O)COc1ccccc1)C(=O)N1CCCCC1 (configuration not stated) | 0.87% (inactive)
73 | CC(=O)c1ccc(S(=O)(=O)NCCCC(=O)N(C)Cc2ccc3c(c2)OCO3)cc1 | -23.5% (inactive)
74 | CCOC(=O)C(=O)Nc1cc(C)nn1-c1nc2ccccc2[nH]1 | 11.3% (inactive)
75 | Cc1cc(NC(=O)CC#N)n(-c2nc3ccccc3[nH]2)n1 | -16.5% (inactive)
76 | CCCOc1ccc(C(C)=O)cc1CSc1nc(O)cc(=O)[nH]1 | 4.86% (inactive)
77 | COc1ccc(C(=O)NCC(=O)N2CCN(C(=O)c3ccco3)CC2)cc1 | -3.4% (inactive)
78 | O=C(COc1c(Br)cc(Br)cc1Br)N/N=C/c1ccco1 | -0.44% (inactive)
79 | COc1cc(NCc2ccccc2O)c2ncccc2c1 | -8.87% (inactive)
80 | CN(C)CCCNC(=O)c1ccccn1 | -2.43% (inactive)
81 | CN(C)CCCNC(=O)c1ccc(-c2ccccc2)cc1 | -6.67% (inactive)
82 | CN(C)CCCNc1c2ccccc2nc2ccccc12 | -0.82% (inactive)
83 | CC(C)C(=O)N1CCC(n2nccc2NC(=O)CCOc2ccccc2)CC1 | 0.18% (inactive)
84 | COc1ccc(/C=N/NC(=O)CN2CCS(=O)(=O)CC2)cc1 | -0.94% (inactive)
85 | CCOC(=O)c1[nH]c2c(c1-c1ccccc1)C(=O)CC(c1ccc(OC)c(OC)c1)C2 (configuration not stated) | 8.75% (inactive)
86 | O=C(NC(Cc1ccccc1)C(=O)O)/C(=C/c1ccccc1)NC(=O)c1ccc(Br)o1 (configuration not stated) | 3.22% (inactive)
87 | CCCCCn1c(=NC(=O)c2cccnc2)c(C#N)cc2c(=O)n3cccc(C)c3nc21 | -3.21% (inactive)
88 | O=C(COC(=O)c1cccc(S(=O)(=O)NCc2ccccc2)c1)c1ccccc1 | 3.76% (inactive)
89 | O=C(NCC(c1cccs1)N1CCOCC1)c1ccc(Cl)c(S(=O)(=O)N2CCOCC2)c1 (configuration not stated) | -3.43% (inactive)
90 | CC1CCN(Cc2c(C(=O)N/N=C/c3ccccc3O)nnn2-c2nonc2N)CC1 | -0.06% (inactive)
91 | Nc1nonc1-n1nnc(C(=O)N/N=C/c2ccccc2Br)c1CN1CCCC1 | 1.45% (inactive)
92 | O=C(CN1C(=O)c2cccc3cccc1c23)NCC1CCCO1 (configuration not stated) | 7.9% (inactive)
